In PubChem BioAssay (NCI):
This is part of a sample that, as a whole, favours compounds with a hit. Of some 83,000 tested, about 20% had one in any assay.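 96-well plates, one dose, 48 hours. Percent growth reported; active if below 10.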 Active and inactive are the calls of the source.

Columns and labels:
Assay in all cases: NCI-60 one-dose screen, 48 h (100 = growth as untreated, 0 = no growth, -100 = all killed)
Details in all cases: 10 µM
[1] = system: SK-MEL-2 melanoma
[2] = system: SN12C renal
[3] = system: UO-31 renal
[4] = system: TK-10 renal
[5] = system: ACHN renal
[6] = system: CAKI-1 renal
[7] = system: A498 renal
[8] = system: CCRF-CEM leukemia
[9] = system: MOLT-4 leukemia
[10] = system: SR leukemia
[11] = system: RPMI-8226 leukemia
[12] = system: OVCAR-8 ovarian
[13] = system: OVCAR-5 ovarian
[14] = system: OVCAR-4 ovarian
[15] = system: SK-OV-3 ovarian
[16] = system: IGROV1 ovarian
[17] = system: OVCAR-3 ovarian
[18] = system: HS 578T breast
[19] = system: NCI/ADR-RES ovarian

Measured: growth

C/C(=N\NC(=S)N1CCCC1)c1ccccn1
inactive: [1] 13.8% | [2] 14.3% | [4] 28.5% | [5] 15.5% | [11] 12.9% | [12] 11.1% | [13] 40.3% | [15] 26.5% | [17] 23.8% | [18] 31.8%
active: [3] -3.72% | [6] 6.32% | [7] -5.14% | [8] 0.145% | [9] 3.06% | [10] 6.59% | [14] 3.92% | [16] -3.85% | [19] -5.31%

CC(=O)O[C@H]1CC[C@@]2(C)[C@@H](CC[C@@H]3[C@@H]2CC[C@]2(C)C=C(C=O)C[C@@H]32)C1
active: [8] -20.8% | [9] -29.1% | [10] 2.16% | [11] 8.64%
inactive: [1] 73.7% | [2] 58.9% | [3] 93% | [4] 120% | [5] 95% | [6] 91% | [7] 94.9% | [12] 24.9% | [13] 71.8% | [14] 70.4% | [15] 113% | [16] 60.2% | [17] 57.8% | [18] 105% | [19] 70.5%

NC(N)=NS(=O)(=O)c1ccc(Nc2ccc3nnc(-c4ccncc4)n3n2)cc1
inactive: [1] 131% | [2] 94.6% | [3] 78.6% | [4] 112% | [5] 101% | [6] 106% | [7] 95.5% | [8] 109% | [9] 101% | [10] 96.9% | [11] 104% | [12] 96.7% | [13] 100% | [14] 103% | [15] 104% | [16] 113% | [17] 110% | [19] 105%

Cc1cc2cc3c(=O)[nH]c(=O)cc-3n(CC(O)C(O)C(O)CO)c2cc1C (stereo not given)
inactive: [1] 120% | [2] 113% | [3] 99.2% | [4] 125% | [5] 75.1% | [6] 87.9% | [7] 109% | [8] 105% | [9] 99.8% | [10] 111% | [11] 106% | [12] 97.3% | [13] 106% | [14] 109% | [15] 99.1% | [16] 112% | [17] 103% | [18] 101% | [19] 105%

COc1cc(-c2nc3ccccc3[nH]2)ccc1OCC(=O)N=Nc1c(O)[nH]c2ccccc12
inactive: [1] 103% | [2] 83.2% | [3] 89.3% | [4] 136% | [5] 101% | [6] 94.2% | [7] 95.2% | [9] 65.9% | [11] 25.8% | [12] 49.1% | [13] 109% | [14] 76.4% | [15] 101% | [16] 93.2% | [17] 79.6% | [19] 109%
active: [8] -25.3% | [10] -5.28%

Cn1cnc([N+](=O)[O-])c1/C=C1\Oc2ccc(Cl)cc2C1=O
inactive: [1] 82.2% | [2] 98.9% | [3] 48.3% | [4] 98.2% | [5] 79.4% | [6] 78.1% | [7] 98.4% | [8] 33.7% | [9] 49.3% | [10] 20.7% | [11] 70.7% | [12] 72.5% | [13] 108% | [14] 92.3% | [15] 96.2% | [16] 73.1% | [17] 86% | [18] 104% | [19] 100%

COc1ccc(Nc2nc(NCc3ccccc3)c3ccccc3n2)cc1
active: [12] 6.75% | [14] -37.2% | [18] -3.28%
inactive: [1] 63.4% | [2] 69.5% | [3] 58.9% | [4] 40.6% | [5] 15.6% | [6] 35.7% | [7] 38.9% | [8] 68.4% | [9] 81.8% | [10] 45.2% | [11] 75.9% | [13] 78.7% | [15] 13.4% | [16] 42.5% | [17] 14.8% | [19] 39.7%

Fc1ccc(Nc2ccnc(N3CCN(c4ccnc5cc(Cl)ccc45)CC3)n2)cc1
active: [3] 7.09%
inactive: [1] 60.3% | [2] 49% | [4] 30.5% | [5] 38.7% | [6] 41.9% | [7] 22.7% | [8] 40.1% | [9] 13% | [10] 31% | [11] 23.9% | [12] 36.6% | [13] 55.9% | [14] 33.1% | [15] 56% | [16] 43.7% | [17] 44.1% | [18] 61.4% | [19] 44.1%

C=CCOc1ccc2c(c1)CC=C1[C@@H]2CC[C@]2(C)C(=O)/C(=N/O)C[C@@H]12
inactive: [1] 106% | [2] 88.3% | [3] 86% | [4] 72.3% | [5] 55.4% | [6] 50.4% | [7] 96.6% | [8] 30.9% | [9] 46% | [10] 23.9% | [11] 40.6% | [12] 91.2% | [13] 50.6% | [14] 73.3% | [15] 121% | [16] 97.1% | [17] 108% | [18] 99.2% | [19] 83.1%

CC1(CO)CCCC12OCCO2 (stereo not given)
inactive: [1] 95.2% | [2] 100% | [3] 93.7% | [4] 107% | [5] 102% | [6] 101% | [7] 94.1% | [8] 97.3% | [9] 107% | [10] 93.3% | [11] 100% | [12] 106% | [13] 97.3% | [14] 111% | [15] 111% | [16] 104% | [17] 108% | [18] 119% | [19] 113%

Nc1ncncc1-c1ccc(F)cc1
inactive: [1] 132% | [2] 107% | [3] 103% | [4] 116% | [5] 108% | [6] 98.5% | [7] 95.2% | [8] 109% | [9] 98.4% | [10] 127% | [11] 109% | [12] 107% | [13] 115% | [14] 107% | [15] 108% | [16] 110% | [17] 111% | [19] 107%

FC(F)(F)c1ccc(-c2cnc(Cl)nc2NC2CCCCCC2)cc1
active: [1] -4.24% | [5] 5.68% | [11] -4.84% | [17] 3.4%
inactive: [2] 18.2% | [3] 23.5% | [4] 32.1% | [6] 67.5% | [7] 89.9% | [8] 26.3% | [9] 85.1% | [10] 39.2% | [12] 15.2% | [13] 28.7% | [14] 10.6% | [15] 56.1% | [16] 27.7% | [18] 41.1% | [19] 74.2%

Cc1nn2c(/C=C3/C(=O)Nc4ccc(Cl)cc43)c(-c3ccccc3)nc2s1
inactive: [1] 32.7% | [2] 52.7% | [3] 29.6% | [5] 30.1% | [6] 53.4% | [7] 43.8% | [8] 50.7% | [9] 57.2% | [11] 23.7% | [12] 14.6% | [13] 73.6% | [19] 38.3%
active: [4] 6.61% | [10] -12.7% | [14] -52.3% | [15] -0.11% | [16] 3.8% | [17] 9.92% | [18] -6.37%

Nc1nc2c(nnn2C2CC(O)C(CO)O2)c(=O)[nH]1 (stereo not given)
inactive: [1] 42.8% | [2] 45.3% | [3] 30.9% | [4] 59.2% | [5] 23.3% | [6] 32.4% | [7] 55.7% | [8] 19.4% | [9] 30.4% | [10] 32% | [11] 36.2% | [12] 38.4% | [13] 87.8% | [14] 51.4% | [15] 20.2% | [16] 67.6% | [17] 40.8% | [18] 75.4% | [19] 30.2%

COc1cc(CSc2nc3ccc(Cl)cc3c(=O)n2Cc2ccccc2)cc(OC)c1OC
active: [17] -0.909%
inactive: [1] 21.4% | [2] 38.6% | [3] 27.1% | [4] 73.6% | [5] 40.3% | [6] 26.7% | [7] 24% | [8] 28.5% | [9] 29.4% | [10] 23.1% | [11] 68.7% | [12] 53% | [13] 46.7% | [14] 52% | [15] 24.4% | [16] 35.3% | [18] 30.5% | [19] 14%

CCNC(=S)NN
inactive: [1] 128% | [2] 81.7% | [3] 68.4% | [4] 130% | [5] 96.4% | [6] 90.1% | [7] 91.2% | [8] 46.2% | [9] 73.3% | [10] 61.6% | [11] 75.9% | [12] 71.1% | [13] 69.3% | [14] 82.2% | [15] 104% | [16] 12.8% | [17] 106% | [18] 100% | [19] 83.8%

COc1ccc(C2CC(c3ccc(-c4ccccc4)cc3)=NN2c2ccc(S(N)(=O)=O)cc2)cc1 (stereo not given)
inactive: [1] 90.3% | [2] 52.6% | [3] 50% | [4] 65.4% | [5] 74.7% | [6] 45.2% | [7] 98% | [8] 51.7% | [9] 54.8% | [10] 80% | [11] 57.2% | [12] 70.2% | [13] 90% | [14] 70% | [15] 79.5% | [16] 46.3% | [17] 89.9% | [18] 85.5% | [19] 60.7%
